Shown are actives, neighbours in structure and some others; about 3.6% of the full set was active somewhere.
Wnt bcat act: activates Wnt/beta-catenin signaling in a reporter cell assay. AID 743398. activation, % at 9.35 µM. 300,000 tested, 1.2% active. activator, plate reader; in the data active = activation above about 30%, passing the limit was not always enough; inconclusive = no clear call, values can overlap the other calls;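 also: 0% = neutral control wells and 100% = positive control wells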
PHOSPHO1 inh: PHOSPHO1 (human) inhibition; Q8TCT1; recombinant PHOSPHO1, absorbance phosphatase assay; inhibition, % at 13.3 µM; 290,000 tested, 1.1% active; AID 1565; in the data active = inhibition above about 60%
esBAF inh: SWI/SNF esBAF complex inhibition | mouse ES cells, Bmi1-luciferase knock-in reporter, 24 h; 100% = twice the neutral-well signal | reporter increase, % at 12.5 µM | 350,000 tested, 2% active | AID 602393; in the data active = activation above about 40%; inconclusive = no clear call, values can overlap the other calls;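 also: 0% = median of the plate's neutral control wells and 100% = double that signal; a rise in the Bmi1 reporter signal indicates esBAF inhibition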
A3G deaminase: APOBEC3G (human) deaminase inhibition; Q9HC16; recombinant A3G, ssDNA deamination FAM/TAMRA fluorescence; inhibition, % at 20 µM; 330,000 tested, 0.28% active; AID 493012;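 active = inhibition of at least 40% at 20 µM, with no more than 30% in the related APOBEC3A deaminase screen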;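 also: plate controls were DMSO wells with A3G for no effect and wells lacking A3G enzyme for full effect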
Target sequence (Q9HC16 whole entry, looked up): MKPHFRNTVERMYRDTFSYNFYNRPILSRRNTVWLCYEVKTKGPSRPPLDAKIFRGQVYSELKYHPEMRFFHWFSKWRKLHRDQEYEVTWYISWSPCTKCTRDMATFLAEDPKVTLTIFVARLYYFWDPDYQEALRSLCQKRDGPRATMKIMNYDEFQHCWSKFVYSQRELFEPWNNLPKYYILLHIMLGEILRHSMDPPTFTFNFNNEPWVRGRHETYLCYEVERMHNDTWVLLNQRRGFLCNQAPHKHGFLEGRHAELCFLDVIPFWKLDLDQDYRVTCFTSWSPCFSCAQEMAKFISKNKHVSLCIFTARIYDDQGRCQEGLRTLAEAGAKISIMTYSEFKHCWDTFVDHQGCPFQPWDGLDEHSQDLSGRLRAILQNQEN
MITF TRPM1 HTS: MITF TRPM1 promoter activation in melanoma cells; SK-MEL-5 TRPM1-promoter luciferase, 24 h; % of positive control, neutral wells = 0; activation, % at 12.5 µM; 300,000 tested, 0.75% active;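 active = mean activation of at least 80% with every replicate also reaching 80%; inconclusive = mean reaches 80% but some replicate falls short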;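 also: 0% = neutral control wells and 100% = parthenolide positive control wells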
A3A deaminase: blocks human APOBEC3A ssDNA deamination; P31941; recombinant A3A, FAM/TAMRA ssDNA deamination fluorescence; inhibition, % at 20 µM; 330,000 tested, 0.41% active;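 active = at least 40% inhibition at 20 µM here, with at most 30% in a related deaminase screen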;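 also: plate controls were A3A with DMSO for no effect and wells lacking A3A enzyme for full effect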
Target sequence (P31941 whole entry, looked up): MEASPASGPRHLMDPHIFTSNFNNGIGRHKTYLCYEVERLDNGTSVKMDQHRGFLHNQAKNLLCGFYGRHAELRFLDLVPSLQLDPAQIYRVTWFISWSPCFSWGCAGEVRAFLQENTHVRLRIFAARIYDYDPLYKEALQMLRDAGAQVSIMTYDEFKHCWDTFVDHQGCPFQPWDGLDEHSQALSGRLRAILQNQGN
The depositor's hits bear a star; ? = inconclusive; · = not tested or not shown.

SMILES | Wnt bcat act | PHOSPHO1 inh | esBAF inh | A3G deaminase | MITF TRPM1 HTS | A3A deaminase
CC(C)NC(=O)N(C)C[C@@H]1Oc2ccc(NC(=O)CCCN(C)C)cc2C(=O)N([C@@H](C)CO)C[C@H]1C | · | · | -0.9 | · | · | ·
Cc1cc(NC(=O)CSc2nnc(-c3ccco3)n2Cc2ccccc2)no1 | · | 4.2 | -3.4 | 2.1 | 8.7 | 2.6
CCCCn1c(NC(=O)c2ccccc2)nc2ccccc21 | 2.3 | 3.2 | 4.0 | -7.0 | -6.8 | -6.3
Nc1cc(-c2ccc(Cl)cc2)nn1S(=O)(=O)c1ccc(Cl)cc1 | -1.1 | 5.1 | -9.2 | -9.9 | 0.2 | 0.2
Cc1ccc(S(=O)(=O)Nc2cccc3c2O[C@@H](CN(C)C)[C@H](C)CN([C@@H](C)CO)C3=O)cc1 | · | · | 2.3 | · | · | ·
COc1ccc(NC(=O)c2cc(C3CC3)on2)c(OC)c1 | -3.1 | -9.3 | 53.3* | -2.4 | · | -1.4
CC(C)c1ccc(-n2nc3ccc(N)cc3n2)cc1 | 37.5* | 7.6 | -45.0 | -5.2 | -16.8 | -0.9
COc1ccc(NC(=O)c2cc(-c3ccco3)on2)c(OC)c1 | -0.9 | 12.1 | 7.7 | -0.7 | 1.6 | -1.1
O=C(Nc1ccc(N2CCOCC2)c(Cl)c1)c1ccc(Cl)cc1 | 18.8 | -9.8 | 45.3* | -2.0 | 68.2 | 4.1
CSc1ncc(Cl)c(C(=O)Nc2ccc(NC(C)=O)cc2)n1 | -0.3 | 60.0* | 1.3 | -3.4 | 21.3 | 0.3
O=C(Cc1nc2ccccc2[nH]1)c1ccc([N+](=O)[O-])cc1 | 57.7* | 47.4 | · | -0.2 | 59.4 | 2.2
O=c1[nH]c(NNC(=S)NCc2ccccc2)nc2c1C1(CCCCC1)Cc1ccccc1-2 | · | 1.8 | -7.1 | -4.7 | -4.7 | -3.1
COc1ccc(C2O[C@@H](C)[C@@H]3C(=O)N4CCc5c([nH]c6ccccc56)[C@@H]4C[C@@H]3N2C)cc1 (stereo not given in full) | 0.5 | · | · | · | · | ·
COCCC1CCCCN1C(=O)c1ccc2nc(Cc3ccccc3F)oc2c1 (stereo not given) | 12.8 | 43.1 | · | -3.1 | 134.4* | -0.7
O=C(NCCc1ccccc1)c1nccc2ccccc12 | 28.9 | · | 80.2* | 0.9 | 80.7* | -0.4
CCOC(=O)c1ccc(NC(=O)CCSCCc2ccccn2)cc1 | · | -31.1 | 4.3 | 5.4 | 85.9* | 1.1
C[C@@H]1CN([C@@H](C)CO)C(=O)c2c(c3ccccc3n2C)-c2ccccc2CO[C@H]1CN(C)C(=O)Nc1ccc2c(c1)OCO2 | · | · | 86.4* | · | · | ·
COc1ccc(OCc2cc(C(=O)N3CCOCC3)no2)c(Cl)c1 | 33.9* | 24.2 | 36.9 | -5.3 | ? | -3.3
C[C@H](NC(=O)[C@@H]1[C@@H](CO)[C@@H]2Cn3c(ccc(-c4cccnc4)c3=O)[C@H]1N2C)c1ccccc1 | · | · | 3.2 | · | · | ·
COC(=O)N1C[C@H](Oc2cccc3ccccc23)[C@H]2C[C@@H]1c1ccccc1O2 | -4.2 | · | · | · | · | ·
N=c1c2c(ncn1CCCO)Oc1c(ccc3ccccc13)C2c1ccccc1 (stereo not given) | 42.5* | 45.9 | · | -7.4 | -32.2 | 3.3
O=C(NCc1ccccn1)C1CCC(CNS(=O)(=O)c2cccc3nsnc23)CC1 (stereo not given) | 1.0 | 62.7* | -2.5 | -5.2 | -1.2 | -8.6
C[C@@H]1CN([C@H](C)CO)C(=O)c2cc(NC(=O)CCC(F)(F)F)ccc2O[C@@H](C)CCCCO[C@H]1CN(C)S(=O)(=O)c1ccccc1 | · | · | 2.2 | · | · | ·
O=C(Nc1nc2cc3c(cc2s1)OCCO3)C1CCCCC1 | 54.5* | · | -15.3 | -9.9 | 90.8* | -2.7
C=CCNc1sc(C(=O)c2ccccc2)c(N)c1C#N | · | 95.9* | · | -5.6 | -0.6 | -4.7
SMILES | Wnt bcat act | PHOSPHO1 inh | esBAF inh | A3G deaminase | MITF TRPM1 HTS | A3A deaminase
C[C@@H]1CCCCO[C@H](CN(C)C(=O)Cc2ccccc2)[C@H](C)CN([C@@H](C)CO)C(=O)c2cc(NC(=O)c3ccccc3)ccc2O1 | · | · | 0.3 | · | · | ·
Cc1noc(C)c1NC(=O)Nc1ccc2c(c1)C(=O)N([C@H](C)CO)C[C@@H](C)[C@H](CN(C)S(=O)(=O)c1c(C)noc1C)OCCCC[C@H](C)O2 | · | · | -1.7 | · | · | ·
C[C@H](CO)N1C[C@H](C)[C@@H](CN(C)C(=O)c2ccncc2)OCCCC[C@H](C)Oc2ccc(NS(=O)(=O)c3ccc(Cl)cc3)cc2C1=O | · | · | 2.0 | · | · | ·
COc1ccccc1Oc1ncnc2sccc12 | -0.7 | 60.9* | · | -6.2 | 2.7 | -2.4
COc1ccc(CNC(=O)C[C@@H]2CC[C@@H]3[C@@H](COc4ccc(NC(C)=O)cc4C(=O)N3C)O2)cc1 | · | · | 0.8 | · | · | ·
C[C@@H]1CN([C@H](C)CO)S(=O)(=O)c2ccc(C#Cc3ccccc3)cc2O[C@H]1CN(C)C(=O)c1ccccn1 | · | · | 7.0 | · | · | ·
O=C(N/N=C\c1cccc(Cl)c1)c1n[nH]c2c1CCCC2 | ? | -5.8 | · | -2.8 | 100.4* | 0.7
O=C(NCCO)c1ccc2c3n(nc2c1)-c1ccccc1CO3 | 36.5* | 22.1 | 1.8 | 20.1 | 72.8 | 1.1
C[C@@H]1CN([C@H](C)CO)S(=O)(=O)c2ccc(-c3cccc(C(=O)N(C)C)c3)cc2O[C@@H]1CN(C)Cc1ccc2c(c1)OCO2 | · | · | -2.0 | · | · | ·
CCN(CC(=O)NCc1ccc(F)cc1)C(=O)c1ccc(COc2ccccc2)cc1 | 0.0 | 31.0 | 56.7* | -2.7 | 45.1 | 6.7
O=C(Nc1cccc(Cl)c1)N1C[C@H]2[C@@H](c3ccccc31)[C@H](CO)N2C(=O)C1CCCC1 | · | · | -5.2 | · | · | ·
CCOC(=O)c1snc(C(=O)NC2CCCCC2)c1N | 19.9 | 15.2 | 59.7* | -0.8 | 84.1* | 3.3
O=C(COc1cccnc1[N+](=O)[O-])Nc1ncc(Cl)cc1Cl | -3.7 | · | 15.3 | 15.7 | 1.8 | 23.6
COc1ccc(N2C(=O)CC(Sc3nnc(-c4ccccc4)o3)C2=O)cc1 (stereo not given) | -13.2 | 56.5 | 3.2 | -4.7 | · | -1.9
CC1Sc2ccc(S(=O)(=O)CCC(=O)N3CCc4ccccc43)cc2NC1=O (stereo not given) | 0.0 | 27.6 | -2.4 | -3.8 | -3.1 | -1.9
C[C@@H]1CN([C@@H](C)CO)C(=O)c2cc(C#CC3(O)CCCC3)cnc2O[C@@H]1CN(C)S(=O)(=O)c1ccccc1 | · | · | -0.9 | · | · | ·
Cc1nc(SCc2ccc(OCCC(C)C)cc2)n[nH]1 | 16.2 | 38.9 | 45.1* | -5.0 | 15.5 | -3.3
O=C(O)c1ccc(C=NN2CCCCCC2)cc1 | 2.9 | · | 46.6* | · | 25.7 | ·
O=[N+]([O-])/C(C(Cl)=C(Cl)Cl)=C(\Nc1ccc(F)cc1)n1cncn1 | · | 93.2* | · | 33.9 | · | -3.7
C[C@H]1CN([C@@H](C)CO)C(=O)Cc2cc(NC(=O)CCC(F)(F)F)ccc2O[C@H]1CN(C)Cc1ccc(C(=O)Nc2ccccc2N)cc1 | · | · | -20.9 | · | · | ·
COc1cccc(NC(=O)N[C@@H]2CC[C@@H](CC(=O)NCc3ccncn3)O[C@@H]2CO)c1 | · | · | 1.6 | · | · | ·
C/C(CC(=O)NCc1ccccc1Cl)=N/NC(=O)c1ccccn1 | -0.6 | 36.2 | 44.4* | -9.7 | 11.5 | -3.7
CN(C)C(CNC(=O)c1cccc(OC(F)F)c1)c1ccco1 (stereo not given) | 5.5 | 17.3 | 45.2* | -5.7 | 8.4 | 3.1
COc1cccc2cc(NC(=O)C3CCCCC3)c(=O)oc12 | · | 5.7 | 22.9 | -3.6 | 110.4* | -2.8
COc1ccc(OC)c(-n2c(-c3ccccc3)n[nH]c2=S)c1 | -3.9 | 102.0* | -4.5 | 22.5 | -23.1 | -3.1
COc1ccc(-c2nc(-c3ccc(NC(=O)c4ccc(Br)o4)cc3)no2)cc1OC | · | 10.2 | · | -2.2 | -1.7 | 6.6
